# Counter-ions that a name gives are not always drawn. ± gives the standard deviation of the averaged measurements.
# Assays:
# [1] = test system: Saccharomyces cerevisiae BY4741 SeMeCo community; assay: z-score of prototroph abundance vs DMSO median; higher = larger share of this subpopulation than in DMSO controls; details: 10 µM; 24 h; SM minimal medium; subpopulation (auxotrophy): Prototroph
# Outline: (§1)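 Automated confocal microscopy of paraformaldehyde-fixed cells was used to follow a Saccharomyces cerevisiae BY4741 community carrying four plasmids, each restoring one auxotrophy and encoding a distinct fluorescent protein. The community was pre-grown overnight to OD600 1.0, diluted to 0.3, and added at 70 µl to 384-well plates acoustically predosed with library drugs (10 µM final) for 24 h of growth in minimal SM medium. Single-auxotroph fluorescent strains set thresholds and autofluorescence correction, and each subpopulation's abundance was scored as a z-score against the vehicle-well median.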
# [2] = test system: Saccharomyces cerevisiae BY4741 SeMeCo community; assay: z-score of subpopulation abundance vs DMSO median, subpopulation auxotrophic for M; higher = larger share of this subpopulation than in DMSO controls; details: 10 µM; 24 h; SM minimal medium; subpopulation (auxotrophy): M
# Outline: as §1
# [3] = test system: Saccharomyces cerevisiae BY4741 SeMeCo community; assay: z-score of subpopulation abundance vs DMSO median, subpopulation auxotrophic for L; higher = larger share of this subpopulation than in DMSO controls; details: 10 µM; 24 h; SM minimal medium; subpopulation (auxotrophy): L
# Outline: as §1
# [4] = test system: Saccharomyces cerevisiae BY4741 SeMeCo community; assay: z-score of subpopulation abundance vs DMSO median, subpopulation auxotrophic for U; higher = larger share of this subpopulation than in DMSO controls; details: 10 µM; 24 h; SM minimal medium; subpopulation (auxotrophy): U
# Outline: as §1
# [5] = test system: Saccharomyces cerevisiae BY4741 SeMeCo community; assay: z-score of subpopulation abundance vs DMSO median, subpopulation auxotrophic for H; higher = larger share of this subpopulation than in DMSO controls; details: 10 µM; 24 h; SM minimal medium; subpopulation (auxotrophy): H
# Outline: as §1
# [6] = test system: Saccharomyces cerevisiae BY4741 SeMeCo community; assay: z-score of subpopulation abundance vs DMSO median, subpopulation auxotrophic for LU; higher = larger share of this subpopulation than in DMSO controls; details: 10 µM; 24 h; SM minimal medium; subpopulation (auxotrophy): LU
# Outline: as §1
# [7] = test system: Saccharomyces cerevisiae BY4741 SeMeCo community; assay: z-score of subpopulation abundance vs DMSO median, subpopulation auxotrophic for LM; higher = larger share of this subpopulation than in DMSO controls; details: 10 µM; 24 h; SM minimal medium; subpopulation (auxotrophy): LM
# Outline: as §1
# [8] = test system: Saccharomyces cerevisiae BY4741 SeMeCo community; assay: z-score of subpopulation abundance vs DMSO median, subpopulation auxotrophic for HM; higher = larger share of this subpopulation than in DMSO controls; details: 10 µM; 24 h; SM minimal medium; subpopulation (auxotrophy): HM
# Outline: as §1
# [9] = test system: Saccharomyces cerevisiae BY4741 SeMeCo community; assay: z-score of subpopulation abundance vs DMSO median, subpopulation auxotrophic for HU; higher = larger share of this subpopulation than in DMSO controls; details: 10 µM; 24 h; SM minimal medium; subpopulation (auxotrophy): HU
# Outline: as §1
# [10] = test system: Saccharomyces cerevisiae BY4741 SeMeCo community; assay: z-score of subpopulation abundance vs DMSO median, subpopulation auxotrophic for UM; higher = larger share of this subpopulation than in DMSO controls; details: 10 µM; 24 h; SM minimal medium; subpopulation (auxotrophy): UM
# Outline: as §1
# [11] = test system: Saccharomyces cerevisiae BY4741 SeMeCo community; assay: z-score of subpopulation abundance vs DMSO median, subpopulation auxotrophic for HL; higher = larger share of this subpopulation than in DMSO controls; details: 10 µM; 24 h; SM minimal medium; subpopulation (auxotrophy): HL
# Outline: as §1
# [12] = test system: Saccharomyces cerevisiae BY4741 SeMeCo community; assay: z-score of subpopulation abundance vs DMSO median, subpopulation auxotrophic for HLU; higher = larger share of this subpopulation than in DMSO controls; details: 10 µM; 24 h; SM minimal medium; subpopulation (auxotrophy): HLU
# Outline: as §1
# [13] = test system: Saccharomyces cerevisiae BY4741 SeMeCo community; assay: z-score of subpopulation abundance vs DMSO median, subpopulation auxotrophic for HLM; higher = larger share of this subpopulation than in DMSO controls; details: 10 µM; 24 h; SM minimal medium; subpopulation (auxotrophy): HLM
# Outline: as §1
# [14] = test system: Saccharomyces cerevisiae BY4741 SeMeCo community; assay: z-score of subpopulation abundance vs DMSO median, subpopulation auxotrophic for HUM; higher = larger share of this subpopulation than in DMSO controls; details: 10 µM; 24 h; SM minimal medium; subpopulation (auxotrophy): HUM
# Outline: as §1
# [15] = test system: Saccharomyces cerevisiae BY4741 SeMeCo community; assay: z-score of subpopulation abundance vs DMSO median, subpopulation auxotrophic for HLUM; higher = larger share of this subpopulation than in DMSO controls; details: 10 µM; 24 h; SM minimal medium; subpopulation (auxotrophy): HLUM
# Outline: as §1
# [16] = test system: Saccharomyces cerevisiae BY4741 SeMeCo community; assay: z-score of subpopulation abundance vs DMSO median, subpopulation auxotrophic for LUM; higher = larger share of this subpopulation than in DMSO controls; details: 10 µM; 24 h; SM minimal medium; subpopulation (auxotrophy): LUM
# Outline: as §1
# [17] = test system: Saccharomyces cerevisiae BY4741 SeMeCo community; assay: mean cell size (pixel area) (pixels); higher = larger cells; details: 10 µM; 24 h; SM minimal medium
# Outline: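 Harmony analysis of automated confocal images of paraformaldehyde-fixed yeast gave the mean cell pixel area per well. The yeast was a Saccharomyces cerevisiae BY4741 community carrying four plasmids, each with a fluorescent marker and each complementing one auxotrophy, incubated for 24 h in SM medium containing drug at a final 10 µM in 384-well plates. Results are averaged over 3 replicates. Same SeMeCo high-content imaging drug screen: Selleck FDA-approved drugs at 10 µM, 24 h in SM medium, 384-well plates, 3 replicates.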
SMILES,z-score of prototroph abundance [1],z-score of subpopulation abundance [2],z-score of subpopulation abundance [3],z-score of subpopulation abundance [4],z-score of subpopulation abundance [5],z-score of subpopulation abundance [6],z-score of subpopulation abundance [7],z-score of subpopulation abundance [8],z-score of subpopulation abundance [9],z-score of subpopulation abundance [10],z-score of subpopulation abundance [11],z-score of subpopulation abundance [12],z-score of subpopulation abundance [13],z-score of subpopulation abundance [14],z-score of subpopulation abundance [15],z-score of subpopulation abundance [16],mean cell size [17]
Cc1c(C)c2c(c(C)c1O)CCC(C)(CCCC(C)CCCC(C)CCCC(C)C)O2 (stereo not given) [Vitamin E],0.82,-0.6,-0.8,0.13,-0.89,-0.31,-0.64,-1.28,0.51,-0.04,-1.01,-1.19,-1.72,-0.31,-1.29,–,–
CC1=C(CC(=O)O)c2cc(F)ccc2/C1=C\c1ccc([S+](C)[O-])cc1 (stereo not given) [Sulindac],0.27,0.53,1.59,–,–,-0.59,1.7,0.57,-0.74,-1.2,0.1,-0.15,-0.2,-0.07,-0.02,0.36,–
CC(=O)O[C@]1(C(C)=O)CC[C@H]2[C@@H]3C[C@H](C)C4=CC(=O)CC[C@]4(C)[C@H]3CC[C@@]21C [Medroxyprogesterone acetate],0.03,0.21,-0.93,0.34,–,0.01,-0.1,0.17,–,0.34,-0.1,-0.17,-0.12,-0.19,-0.36,-0.28,–
COC(=O)C1=C(C)NC(C)=C(C(=O)OCC(C)C)C1c1ccccc1[N+](=O)[O-] (stereo not given) [Nisoldipine],-0.75,0.83,0.49,-0.48,0.84,-0.62,1.4,0.97,–,0.03,0.67,0.34,0.45,1.07,1.09,0.88,–
CN(C)CCOc1ccc(/C(=C(/CCCl)c2ccccc2)c2ccccc2)cc1 [Toremifene Citrate],-1.18,-0.37,0.06,0.79,2.17,0.34,–,–,2.51,0.54,1.37,1.1,1.44,0.27,-0.23,0.81,12.1 ± 0.2
O=c1[nH]cnc2c1ncn2[C@@H]1O[C@H](CO)[C@@H](O)[C@H]1O [Isoprinosine],–,-0.21,-0.33,-0.71,0.09,-1.21,0,-0.53,-0.35,-0.74,-0.64,-0.46,-0.33,-0.24,-0.65,–,–
Cc1ccc2c(Cl)cc(Cl)c(O)c2n1 [Chlorquinaldol],-18.8,7.61,0.46,–,9.18,-2.2,9.8,33.5,7.3,-1.95,19.8,28.9,107,15.8,114,16.2,–
CC(C)Cc1ccc(C(C)C(=O)O)cc1 (stereo not given) [Ibuprofen],3.17,-0.51,-0.92,-1.82,–,-2.51,-0.71,-1.2,-2.1,-3.84,-0.54,-0.51,0.37,-3.22,-0.59,-2.23,–
CS(=O)(=O)c1ccc(C2=C(c3ccccc3)C(=O)OC2)cc1 [Rofecoxib],-0.48,0.64,1.07,–,0.29,0.3,1.55,1.11,0.01,0.95,0.69,1.31,1.01,0.77,0.43,1.28,–
CC1(C)S[C@@H]2[C@H](NC(=O)[C@H](NC(=O)N3CCN(S(C)(=O)=O)C3=O)c3ccccc3)C(=O)N2[C@H]1C(=O)O [Mezlocillin Sodium],0.2,-0.07,0.24,0,0.1,0.6,–,–,0.3,-0.36,–,0.28,-0.19,-0.29,-0.69,-0.16,12.5 ± 0.21
CO/N=C1\C[C@]2(C[C@@H]3C[C@@H](C/C=C(\C)C[C@@H](C)/C=C/C=C4\CO[C@@H]5[C@H](O)C(C)=C[C@@H](C(=O)O3)[C@]45O)O2)O[C@H](/C(C)=C/C(C)C)[C@H]1C [Moxidectin],-0.99,-0.74,0.29,0.66,1.63,0.03,0.55,1.1,2.12,0.37,1.14,1.24,1.14,1.33,-0.1,0.37,–
CCCCOc1ccc(CC(=O)NO)cc1 [Bufexamac],1.23,-0.94,-1.49,0.85,-0.53,-0.51,-1.36,-0.9,0.4,-0.32,-0.85,-0.71,-1.19,-1.13,-1.25,-0.9,–
CCN1CC(CCN2CCOCC2)C(c2ccccc2)(c2ccccc2)C1=O (stereo not given) [Doxapram HCl],0.14,0,-1.14,0.42,-0.42,-1.17,-0.29,-0.61,-0.57,0.7,-1.3,-0.53,-1.09,0.9,-0.71,-0.43,–
C[C@H]1c2cccc(O)c2C(O)=C2C(=O)[C@]3(O)C(O)=C(C(N)=O)C(=O)[C@@H](N(C)C)[C@@H]3[C@@H](O)[C@@H]21 [Doxycycline],1.27,0.04,-0.26,-0.63,-0.79,-0.52,-0.26,-0.76,-1.25,-1.44,-0.31,-0.24,-0.1,-1.21,0.32,-0.15,–

# — the supplement of paper PMC8975748
